USP28 inh: inhibitors of human USP28 deubiquitinase; inhibition, % at 25 µM; 3% of 47,000 active; Ubiquitin carboxyl-terminal hydrolase 28 (Homo sapiens), Q96RU2; AID 1645857, 2021; purified USP28, Ub-rhodamine cleavage fluorescence, 30 min
USP8 inh: inhibitors of human USP8 deubiquitinase. Ubiquitin carboxyl-terminal hydrolase 8 (Homo sapiens), P40818. AID 1645853, 2021. inhibition, % at 20 µM. 4.2% of 47,000 active. purified USP8, Ub-rhodamine cleavage fluorescence, 30 min
USP30 inh: inhibitors of human USP30 deubiquitinase; purified USP30, Ub-rhodamine cleavage fluorescence; 5.3% of 47,000 active; inhibition, % at 25 µM; AID 1645860, 2021
USP17 block: inhibitors of human USP17 deubiquitinase. AID 1645855, 2021. 6.5% of 47,000 active. inhibition, % at 50 µM. Ubiquitin carboxyl-terminal hydrolase 17-like protein 5 (Homo sapiens), A8MUK1. purified USP17, Ub-rhodamine cleavage fluorescence, 3 h
Target sequence (A8MUK1 whole entry, looked up): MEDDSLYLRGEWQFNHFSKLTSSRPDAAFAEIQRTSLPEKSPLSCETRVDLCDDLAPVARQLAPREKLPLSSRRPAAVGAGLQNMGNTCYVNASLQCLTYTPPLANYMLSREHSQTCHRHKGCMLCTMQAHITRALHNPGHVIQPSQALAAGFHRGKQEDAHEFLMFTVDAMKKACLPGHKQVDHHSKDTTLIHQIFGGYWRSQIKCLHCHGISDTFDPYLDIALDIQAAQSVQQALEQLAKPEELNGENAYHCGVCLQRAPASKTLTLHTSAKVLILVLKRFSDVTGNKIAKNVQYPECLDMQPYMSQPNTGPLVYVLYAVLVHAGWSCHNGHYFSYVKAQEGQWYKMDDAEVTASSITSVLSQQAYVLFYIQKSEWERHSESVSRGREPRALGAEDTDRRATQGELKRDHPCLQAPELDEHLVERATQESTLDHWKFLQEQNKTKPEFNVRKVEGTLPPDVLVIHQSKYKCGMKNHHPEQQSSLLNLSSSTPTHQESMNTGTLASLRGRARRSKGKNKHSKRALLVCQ
An asterisk follows results filed as active; i = inactive; . = no result shown. Most compounds without a hit are left out; they make up all but 14% or so of the library. Cut-off read from the data, not from the text of the source: active = inhibition above about 30%; inactive = the rest.

SMILES | USP28 inh | USP8 inh | USP30 inh | USP17 block
CC(C)(C)c1cc(CCC(=O)Nc2c3c(nc4c2CCC4)CCCC3)cc(C(C)(C)C)c1O | 34* | 8 | 77* | 0
O=C(Nc1ccncc1)c1cn(Cc2ccccc2)cc2c(=O)n(-c3ccccc3)nc1-2 | 16 | 18 | 50* | 24
c1ccc(-c2ccc(-c3nc(-c4ccncc4)no3)cc2)cc1 | -9 | -1 | -19 | -3
Cc1ccc(-c2noc(-c3nnc(SCC(=O)NC4CCCC4)n3C)n2)cc1 | 10 | 12 | 29 | 53*
CCOc1ccc(NC(=O)CC2N=C(N3CCN(c4ccccc4F)CC3)NC2=O)cc1 (stereo not given) | 3 | 3 | 35* | 13
O=C(CSc1ccc(-c2ccncc2)nn1)Nc1ccc(Cl)cc1 | 10 | 4 | 23 | 32*
Nc1c(-c2ccsc2)cnn1-c1ccc(Cl)cc1Cl | -4 | -3 | -6 | -10
CCCNS(=O)(=O)c1cc(-c2nc(C)c(C(=O)N3CCCC3)s2)n(C)c1 | -7 | -2 | -3 | -3
O=C(Nc1ccc(F)cc1Cl)c1cc(C2CC2)n2nccc2n1 | -6 | -6 | -9 | -10
CNC(=O)c1cc2nc(N(C)C)n(-c3ccc(OC)cc3)c2s1 | 20 | 78* | 8 | 46*
Cc1cccc(C(=O)N[C@@H]2C(=O)Nc3c(c(C)nn3C)[C@H]2c2cccc(C(F)(F)F)c2)c1 | 3 | -22 | -17 | -8
O=C(Cn1c(=O)n(CCc2ccccc2)c(=O)c2cccnc21)Nc1ccccc1C(F)(F)F | 0 | 0 | -2 | 0
N#Cc1ccc(Cl)cc1NC(=O)c1ccc(N2CCCCC2)nn1 | -13 | -49 | -62 | -17
O=C(NCc1cccnc1)c1cn(-c2cccc(F)c2)nn1 | 3 | 5 | 15 | 2
COc1ccc(NS(=O)(=O)c2ccc(-c3cc(C)[nH]n3)s2)cc1OC | -6 | 3 | -2 | 0
Cc1ccc2cc3c(nc2c1)OC(=O)N(Cc1ccco1)C3 | 2 | -7 | -4 | 6
O=C(NCc1ccc(F)cc1)c1cc(OCc2ccccc2)nc2ccccc12 | 8 | -64 | 31* | 16
COc1ccc(NC(=O)c2cccc3[nH]cc(CN4CCSCC4)c23)cc1 | 12 | 61* | 22 | 16
CC1CCN(S(=O)(=O)c2ccc3[nH]cc(C(=O)NCc4ccco4)c(=O)c3c2)CC1 | 20 | 27 | 15 | 55*
CC(C)Cc1nc2sc3c(SCC(N)=O)ncnc3c2c2c1CCC2 | . | 1 | . | -3
Cc1nnc(SCC(=O)Nc2ccc(Cl)c(Cl)c2)c2ccccc12 | -9 | 4 | -13 | -17
O=C(NCc1cnc2n1CCN(Cc1ccco1)C2)C1CC1 | -104 | -180 | -370 | -113
COC(=O)c1cc2c(ccn2C)n1Cc1cccc(F)c1 | -130 | 22 | i | -63
CCOc1ccc(N2C(=O)c3ccccc3C2C(=O)NCc2ccccc2OC)cc1 (stereo not given) | 14 | 27 | 52* | 35*
COc1ccccc1NC(=O)CCc1nc(CSc2nc3ccccc3o2)no1 | 33* | -119 | 21 | -8
SMILES | USP28 inh | USP8 inh | USP30 inh | USP17 block
Cc1cc2nc(C3CCN(C(=O)C4CCCCO4)CC3)cc(=O)n2[nH]1 (stereo not given) | 2 | 1 | 21 | -3
COc1ccc(N2CCN(C(=O)c3nnn(-c4ccc(OC)cc4)n3)CC2)cc1 | 17 | 0 | 36* | 11
O=C(Nc1ccc(Cl)cc1)c1cccc(OCc2ccccc2)c1 | 1 | -1 | -4 | 0
O=C(c1cccc2[nH]ccc12)N1CCC(c2nc(-c3ccccc3)no2)C1 (stereo not given) | 12 | 9 | -18 | 11
COc1ccc(Br)c(OC)c1C(=O)NC(=O)Nc1c(C(C)C)cccc1C(C)C | 5 | 4 | 5 | 4
Cc1cc(NC(=O)Cn2c(=O)n(CCCCC(=O)NCc3ccco3)c(=O)c3ccccc32)ccc1Br | 0 | 84* | 5 | 64*
CC(C)OC(=O)c1cc2c(ccn2C)n1CC(=O)N1CCCCC1 | -210 | -89 | i | -120
COc1ccc(N2CCN(Cc3nc4c([nH]3)c(=O)n(C)c(=O)n4C)CC2)cc1 | -7 | -1 | -10 | -1
COc1nc(OC)nc(N2CCC(NC(=O)C(Cc3ccccc3F)NC(C)=O)CC2)n1 (stereo not given) | 5 | 9 | 42* | 14
O=C(C1CN(C(=O)c2cnc3ccccc3n2)c2ccccc2O1)N1CCOCC1 (stereo not given) | 7 | 70* | 1 | 26
COc1ccc(NC(=O)N(C2=NCCC2)c2ccccc2)cc1 | 1 | -3 | 6 | 11
Cc1c(CC(=O)N2CCN(c3ncccn3)CC2)c(=O)oc2cc(O)ccc12 | -3 | 4 | -9 | 63*
CCC/C=C\C#CC/C=C\CCCCCCCC(=O)O | 69* | -15 | -87 | 63*
O=C(NC1CCCCCC1)c1ccc(N2CCOc3ccccc32)s1 | -15 | -19 | -80 | -17
O=c1[nH]c(C2CCN(S(=O)(=O)c3ccc(S(=O)(=O)NC4CC4)cc3)CC2)nc2c1nnn2Cc1ccccc1 | 22 | 0 | 39* | 33*
CCCCCC1OC(=O)c2c(C)cccc2Oc2ccc(O)c(C=O)c2/C=C/C1O (stereo not given) | 53* | 14 | 73* | 81*
COc1ccc(CCN2C[C@H]3CCN(C(=O)c4ccnnc4)CC[C@H]3S2(=O)=O)cc1 | 8 | 17 | 25 | 5
N#Cc1c(N)sc2c1CCN(c1ncc(C(F)(F)F)cc1Cl)C2 | -132 | -61 | -494 | -101
O=C(COC(=O)CCc1ccc(S(=O)(=O)N2CCOCC2)cc1)Nc1ccc2c(c1)OCCO2 | 65* | 10 | 20 | .
Cc1cccc(-n2nc(-c3nc(-c4cccc(Cl)c4)no3)c3ccccc3c2=O)c1 | -3 | -1 | 0 | -3
COc1cccc2[nH]c(C(=O)NCC(=O)Nc3ccc4c(c3)OCO4)cc12 | 4 | 1 | -4 | 40*
Cc1cc(C(=O)C(=O)Nc2nnc(-c3cccnc3)s2)c(C)n1-c1ccccc1F | -67 | 37* | -342 | -28
CNc1nc(C2CCN(S(=O)(=O)c3ccccc3)C2)nc2c1CN(C)CC2 (stereo not given) | -3 | -7 | -35 | -15
Cn1cc(-c2noc(Cc3cccc(C(F)(F)F)c3)n2)ccc1=O | 79* | 9 | 18 | 9
COc1ccc(S(=O)(=O)c2cnc3cc(OC)c(OC)cc3c2Nc2ccc(F)cc2)cc1 | 10 | -34 | -19 | -16
CCc1ccc(N2CC(c3nnc(NC(=O)Cc4ccc(C)cc4)s3)CC2=O)cc1 (stereo not given) | 17 | -70 | 33* | 50*
Cc1ccc(Cn2c(C(=O)O)c(CNC3CCCC3)c3ccccc32)cc1 | -2 | -14 | 5 | -16
Cc1ccc(CN2CCC3(CC2)CN(c2cncnc2)C(=O)CO3)o1 | -51 | -113 | -195 | -64
COc1cccc(CNc2ncc(-c3onc(C)c3C)c(-c3ccco3)n2)c1 | 24 | 22 | 26 | 25
